Test results reported in PubChem BioAssay AID436 (Emory University Molecular Libraries Screening Center, 2006).
Out of some 72,000 compounds screened, about 350 (0.49%) were called active. This is one part of a sample in which actives are shown more often than they occur. Unmarked numbers belong to inactive results.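 Rule for the calls: active = activity remaining at or below 50% of control, provided the compound also passes the data quality filters; inactive = the rest, including low values that fail the filters.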

What follows are compounds tested against Ubiquitin carboxyl-terminal hydrolase BAP1 (Homo sapiens) (UniProt Q92560) (assay: inhibitors of BAP1 deubiquitinase, primary screen, biochemical, Ub-AMC fluorescence, kinetic (AID 436;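 note: 100% = DMSO wells rate and 0% = substrate alone blank rate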)). Conditions: recombinant BAP1, Ub-AMC hydrolysis fluorescence kinetic; at 20 µM; stronger effect = lower value.
Sequence of Ubiquitin carboxyl-terminal hydrolase BAP1 (Homo sapiens) (Q92560 whole entry, looked up): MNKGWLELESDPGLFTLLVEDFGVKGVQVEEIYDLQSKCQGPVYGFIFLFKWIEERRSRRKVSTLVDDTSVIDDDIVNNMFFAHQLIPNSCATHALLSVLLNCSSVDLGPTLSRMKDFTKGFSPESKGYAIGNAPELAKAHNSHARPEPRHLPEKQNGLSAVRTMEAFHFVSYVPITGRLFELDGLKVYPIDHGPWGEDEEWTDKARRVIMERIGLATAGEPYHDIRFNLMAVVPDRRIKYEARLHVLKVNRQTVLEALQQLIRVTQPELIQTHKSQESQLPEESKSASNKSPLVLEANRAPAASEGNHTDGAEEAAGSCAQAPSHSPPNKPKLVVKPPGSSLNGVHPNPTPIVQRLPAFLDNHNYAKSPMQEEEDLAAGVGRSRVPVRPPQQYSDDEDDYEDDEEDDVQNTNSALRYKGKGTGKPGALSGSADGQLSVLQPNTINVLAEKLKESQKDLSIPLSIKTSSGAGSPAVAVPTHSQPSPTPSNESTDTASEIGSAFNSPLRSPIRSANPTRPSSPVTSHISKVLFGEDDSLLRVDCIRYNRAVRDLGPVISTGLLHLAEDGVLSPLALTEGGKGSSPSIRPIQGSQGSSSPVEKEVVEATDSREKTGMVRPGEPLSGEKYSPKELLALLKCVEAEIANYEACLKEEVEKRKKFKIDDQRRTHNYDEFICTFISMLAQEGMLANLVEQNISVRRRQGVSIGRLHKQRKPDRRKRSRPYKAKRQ

Question: For `CC(=O)c1c(O)c(C)c(O)c(Cc2c(O)c3c(c(C(=O)/C=C/c4ccccc4)c2O)OC(C)(C)C=C3)c1O`, which activity remaining (% of control) is on record?
Answer: 14.8% (active)

Question: With `CCCCC[n+]1ccc(-c2cc[n+](CCCCC)cc2)cc1` as the compound, how does the activity remaining (% of control) read?
Answer: 101%

Question: For `O=C(O)C1C2CCC(O2)C1C(=O)O` (stereo not drawn), which activity remaining (% of control) is on record?
Answer: 97.4%

Question: `COc1ccccc1OC(=O)c1ccc(C)c(S(=O)(=O)N2CCOCC2)c1` was tested. Which activity remaining (% of control) did it give?
Answer: 104%

Question: With `CCCCCn1c(=O)c(C(=O)NCc2ccccn2)c(O)c2ccccc21` as the compound, how does the activity remaining (% of control) read?
Answer: 39.6% (active)

Question: For `O=C1c2ccccc2C(=O)N1Cc1nc2ccccc2c(=O)n1-c1nccs1`, which activity remaining (% of control) is on record?
Answer: 84.5%

Question: Which activity remaining (% of control) does the source give for `Cc1ccc(Cn2c(C)c3cnn(CC(=O)N4CCC5(CC4)OCCO5)c(=O)c3c2C)cc1` here?
Answer: 105%

Question: Which activity remaining (% of control) does the source give for `C=CCN1CCC2(C)c3cc(O)ccc3CC1[C@@H]2C` (stereo partly drawn) here?
Answer: 96.1%
